# PubChem BioAssay (NCATS)
# Records with an inconclusive call do not appear. A call without a number means that no potency is given here. Active and inactive are the calls of the source. The call rests on the fitted dose curve; in most records, active means well fitted inhibition curve with a large enough effect; inconclusive means small, poorly fitted or top-dose-only effect; inactive means flat fitted curve, though single readings scatter.
# Molecular target: Phospholipid hydroperoxide glutathione peroxidase GPX4 (Homo sapiens) (UniProt P36969)
# Sequence (P36969 whole entry, looked up): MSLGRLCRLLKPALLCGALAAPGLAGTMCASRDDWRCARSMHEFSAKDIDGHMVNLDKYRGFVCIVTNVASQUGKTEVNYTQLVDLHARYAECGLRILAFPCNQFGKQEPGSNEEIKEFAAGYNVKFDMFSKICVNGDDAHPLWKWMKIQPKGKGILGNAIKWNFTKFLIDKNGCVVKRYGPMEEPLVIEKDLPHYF
# Assay: Primary qHTS Assay for Inhibitors of Recombinant Selenoprotein Glutathione Peroxidase 4 (GPX4) (AID 1845192); further: nearly all actives have a fitted effect of over 65% in size
# Conditions: recombinant GPX4, GR-coupled NADPH fluorescence, 15 min; series mostly up to 50 µM
# Method in brief: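 qHTS, GR-coupled: GPX4 200 nM + cpd 30 min RT → GSH 1 mM, NADPH 0.5 mM, GR 100 nM → CHP 0.5 mM start; fluor 340/450 at t0 and t15 min; no-enzyme wells as control.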
row,SMILES,Potency
1,Cc1ccc(/C=N/n2c(-c3ccccc3)csc2=S)cc1,inactive
2,CC(Oc1c(Cl)cccc1Cl)C1=NCCN1 (stereo not given),inactive
3,O=C(CCCCC(=O)Nc1c(I)cc(I)c(C(=O)O)c1I)Nc1c(I)cc(I)c(C(=O)O)c1I,inactive
4,CNC[C@H](O)[C@@H](O)[C@H](O)[C@H](O)CO,inactive
5,CC(=O)CC/C=C(\C)CC/C=C(\C)CC/C=C(\C)CCC=C(C)C,inactive
6,CN1CCCN=C1/C=C/c1cccs1,inactive
7,O=[N+]([O-])c1ccc(O)c2ncccc12,inactive
8,CC(=O)N(CC(O)CO)c1c(I)c(C(=O)NCCO)c(I)c(C(=O)NCC(O)CO)c1I (stereo not given),inactive
9,O=C(Oc1ccccc1)c1ccccc1O,inactive
10,Nc1c(I)cc(I)c(C(=O)N(CCC(=O)O)c2ccccc2)c1I,inactive
11,CC(=O)Nc1c(I)c(NC(C)=O)c(I)c(C(=O)O)c1I,inactive
12,OCCOCCN1CCN(C(c2ccccc2)c2ccc(Cl)cc2)CC1 (stereo not given),inactive
13,CC(=O)Nc1ccc(S(=O)(=O)Nc2cc(C)on2)cc1,inactive
14,CCOC(=O)NNc1ccc(N(CC)CC(C)O)nn1 (stereo not given),inactive
15,C[N+]1(C)CCC(OC(=O)C(O)(c2ccccc2)C2CCCC2)C1 (stereo not given),inactive
16,CC(C)C[C@@H]1[C@H](c2ccccc2)OC(=O)N1CCCN1CCCCCC1,inactive
17,C[C@@H]1CCC[C@H](C)N1CCCC(O)(c1ccccc1)c1ccccn1 (stereo not given in full),inactive
18,Cc1ncc(CO)c(CO)c1O,inactive
19,CCC(C(=O)OCCN1CCOC(c2ccccc2)C1C)c1ccccc1 (stereo not given),inactive
20,CCOC(=O)[C@H](CCc1ccccc1)N[C@@H](C)C(=O)N(CC(=O)O)C1Cc2ccccc2C1,inactive
